# Data taken from PubChem BioAssay (NCATS).
# Inconclusive results are not listed. Entries that show only a call come without a potency. Calls of active or inactive are those of the source. The call rests on the fitted dose curve; in most records, active means well fitted curve in the direction sought with a large enough effect; inconclusive means small, poorly fitted or top-dose-only effect, or another doubt; inactive means no such curve, though single readings can be large; an effect the other way counts as inactive or inconclusive.
# Assays:
# [1] = Quantitative High-Throughput drug screen in 47 multiple myeloma cell lines against the NCATS MIPE library collection: FR4_PLB cell viability assay (AID 1918924; further: nearly all actives have a fitted effect of over 35% in size; further: potency means the concentration at half of the fitted maximal effect)
# Procedure, shortened: (§1)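 Steps: seed 500 cells per well; pin-transfer MIPE 4.0 library; incubate 48 h at 37C, 5% CO2, humidified; add CellTiter-Glo, 5 min room temperature; read luminescence.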
# [2] = Quantitative High-Throughput drug screen in 47 multiple myeloma cell lines against the NCATS MIPE library collection: Delta47_JCRB cell viability assay (AID 1918925; further: nearly all actives have a fitted effect of over 45% in size; further: potency means the concentration at half of the fitted maximal effect)
# Procedure, shortened: (§2)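 qHTS of the MIPE 4.0 collection: 500 myeloma cells/well, 48 h drug exposure at 37C in 5% CO2, then CellTiter-Glo for 5 min at room temperature before luminescence reading.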
# [3] = Quantitative High-Throughput drug screen in 47 multiple myeloma cell lines against the NCATS MIPE library collection: EJM_DSMZ cell viability assay (AID 1918926; further: nearly all actives have a fitted effect of over 30% in size; further: potency means the concentration at half of the fitted maximal effect)
# Procedure, shortened: as §2
# [4] = Quantitative High-Throughput drug screen in 47 multiple myeloma cell lines against the NCATS MIPE library collection: AMO1_DSMZ cell viability assay (AID 1918927; further: nearly all actives have a fitted effect of over 30% in size; further: potency means the concentration at half of the fitted maximal effect)
# Procedure, shortened: as §2
# [5] = Quantitative High-Throughput drug screen in 47 multiple myeloma cell lines against the NCATS MIPE library collection: ARD_JJKsccE7 cell viability assay (AID 1918929; further: potency means the concentration at half of the fitted maximal effect)
# Procedure, shortened: as §2
# [6] = Quantitative High-Throughput drug screen in 47 multiple myeloma cell lines against the NCATS MIPE library collection: Karpas620_DSMZ cell viability assay (AID 1918959); further: nearly all actives have a fitted effect of over 30% in size; further: potency means the concentration at half of the fitted maximal effect
# Procedure, shortened: as §1
# [7] = Quantitative High-Throughput drug screen in 47 multiple myeloma cell lines against the NCATS MIPE library collection: KHM11_PLB cell viability assay (AID 1918962); further: nearly all actives have a fitted effect of over 35% in size; further: potency means the concentration at half of the fitted maximal effect
# Procedure, shortened: as §1
# [8] = Quantitative High-Throughput drug screen in 47 multiple myeloma cell lines against the NCATS MIPE library collection: JIM3_ECACC cell viability assay (AID 1918963; further: nearly all actives have a fitted effect of over 35% in size; further: potency means the concentration at half of the fitted maximal effect)
# Procedure, shortened: as §1
# [9] = target: Glutathione peroxidase 1 (Homo sapiens) (UniProt P07203); assay: Primary qHTS Assay for Inhibitors of Recombinant Selenoprotein Glutathione Peroxidase 1 (GPX1) (AID 1845191); further: nearly all actives have a fitted effect of over 65% in size
# Procedure, shortened: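 GR-coupled readout: NADPH consumption tracked by fluorescence, ex 340/em 450 nm, at t=0 and after 15 min at RT. Final mix 10 nM GPX1, 1 mM GSH, 0.5 mM CHP, 0.5 mM NADPH, 100 nM GR, 0.01% BSA, following 30 min enzyme–compound preincubation.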
# [10] = Quantitative High-Throughput drug screen in 47 multiple myeloma cell lines against the NCATS MIPE library collection: Karpas417_ECACC cell viability assay (AID 1918961); conditions: Karpas417 myeloma viability, CellTiter-Glo ATP luminescence, 48 h; viability (% of DMSO): at 45.8 µM (top of the series); further: potency means the concentration at half of the fitted maximal effect
# Procedure, shortened: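 CellTiter-Glo luminescence (ATP) after 48 h compound exposure, 37C/5% CO2; 500 cells/well; MIPE 4.0 approved/investigational drugs pinned in; DMSO = 100%, media only = 0% viability.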
# [11] = Quantitative High-Throughput drug screen in 47 multiple myeloma cell lines against the NCATS MIPE library collection: JIM1_ECACC cell viability assay (AID 1918964; further: potency means the concentration at half of the fitted maximal effect)
# Procedure, shortened: as §2
# [12] = Quantitative High-Throughput drug screen in 47 multiple myeloma cell lines against the NCATS MIPE library collection: KMM1_JCRB cell viability assay (AID 1918960); further: nearly all actives have a fitted effect of over 30% in size; further: potency means the concentration at half of the fitted maximal effect
# Procedure, shortened: (§3)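 500 cells/well; MIPE 4.0 library pinned in; 48 h, 37 °C, 5% CO2; CellTiter-Glo ATP luminescence. Controls: DMSO = 100% viability, medium only = 0%.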
# [13] = Quantitative High-Throughput drug screen in 47 multiple myeloma cell lines against the NCATS MIPE library collection: ARP1_JJKsccF8 cell viability assay (AID 1918928; further: nearly all actives have a fitted effect of over 40% in size; further: potency means the concentration at half of the fitted maximal effect)
# Procedure, shortened: as §3
# [14] = target: Luciferin 4-monooxygenase (Photinus pyralis) (UniProt P08659); assay: Primary firefly luciferase (FLuc) qHTS assay for identification of artifact compounds. (AID 1845220); conditions: outcome: dose series up to 54.1 µM unless noted; further: nearly all actives have a fitted effect of over 60% in size
# Procedure, shortened: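 Titrated compounds were incubated 15 min at RT, protected from light, with luciferin and ATP at 10 uM; reaction started with 10 nM FLuc, luminescence imaged at 5 min, and concentration-response fitted by Hill equation.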
# [15] = test system: Nanoluciferase (engineered Oplophorus gracilirostris luciferase); assay: Primary Nanoluciferase (NLuc) qHTS assay for identification of artifact compounds. (AID 1845222);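 further: NLuc secreted into diluted conditioned medium of S16 cells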
# Procedure, shortened: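 qHTS format, against NLuc in S16 cell-conditioned medium. Nano-Glo substrate 1:100 was added after 15 min at room temperature. Luminescence was taken after a further 5 min.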
# [16] = Primary fluorescence-based thiol-reactive (MSTI) qHTS assay for identification of artifact compounds. (AID 1845221); further: nearly all actives have a fitted effect of over 65% in size; further: potency means the concentration at half of the fitted maximal effect
# Procedure, shortened: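 MSTI probe at 4 uM final in 2% DMSO/PBS pH 7.4; compounds, 1 h at room temperature in dark. Fluorescence Ex/Em 525/598 nm, normalised to Acetyl-MSTI and MSTI, fitted to 4-parameter Hill.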
# Sequence of Glutathione peroxidase 1 (Homo sapiens) (P07203 whole entry, looked up): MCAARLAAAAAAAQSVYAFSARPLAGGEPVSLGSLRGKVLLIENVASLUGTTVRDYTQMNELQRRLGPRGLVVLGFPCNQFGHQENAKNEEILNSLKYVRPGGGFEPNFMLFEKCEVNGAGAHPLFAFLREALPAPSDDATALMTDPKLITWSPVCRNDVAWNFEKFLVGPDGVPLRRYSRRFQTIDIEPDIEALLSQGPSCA
Compound,Potency [1],Potency [2],Potency [3],Potency [4],Potency [5],Potency [6],Potency [7],Potency [8],Potency [9],Potency [10],Potency [11],Potency [12],Potency [13],outcome [14],outcome [15],Potency [16]
C[C@]12CCC(=O)C(O)=C1CC[C@@H]1[C@H]3CCC(=O)[C@@]3(C)CC[C@@H]12,inactive,inactive,inactive,inactive,inactive,inactive,inactive,inactive,,,,,,,,
O=c1[nH]c2ccccc2n1C1CCN(Cc2ccc(-c3[nH]c4cc5ncnc5cc4nc3-c3ccccc3)cc2)CC1,23500 nM (active),1870 nM (active),20900 nM (active),,18700 nM (active),,inactive,5900 nM (active),inactive,1480 nM (active),4690 nM (active),,,,,
COC1=CC(C)=C[C@@H](C)[C@@H](O)[C@@H](C)CC(C)=CC=C[C@H](OC)[C@H]([C@@H](C)[C@@H](O)[C@H](C)[C@@]2(O)C[C@@H](O)[C@H](C)[C@@H](C(C)C)O2)OC1=O,4.2 nM (active),18.7 nM (active),18700 nM (active),1 nM (active),,14800 nM (active),1 nM (active),5.3 nM (active),,,1 nM (active),9.3 nM (active),,,,
CC(C)[C@]12O[C@@H]1[C@@H]1O[C@]13[C@]1(O[C@H]1C[C@@H]1C4=C(CC[C@@]13C)C(=O)OC4)[C@H]2O,inactive,inactive,inactive,inactive,inactive,inactive,inactive,inactive,,inactive,inactive,inactive,,,,
COc1cc2cc(c1Cl)N(C)C(=O)C[C@H](OC(=O)C(C)C)[C@]1(C)O[C@H]1[C@H](C)[C@@H]1C[C@@](O)(NC(=O)O1)[C@H](OC)C=CC=C(C)C2,inactive,inactive,inactive,inactive,inactive,,inactive,inactive,,,inactive,inactive,inactive,,,
CCc1c(C(=O)C(N)=O)c2c(OCC(=O)O)cccc2n1Cc1ccccc1,inactive,inactive,inactive,inactive,inactive,inactive,,inactive,inactive,inactive,inactive,inactive,,inactive,inactive,
CC[C@@H]1[C@@H](C)O[C@@](O)([C@@H](C)[C@H](O)[C@H](C)[C@H]2OC(=O)C=CC=C[C@@H](C)[C@@H]([C@@H](C)[C@@H](O)[C@H](C)[C@@]3(O)C[C@H](O[C@H]4C[C@H](O)[C@H](O)[C@H](C)O4)[C@H](CC)[C@@H](C)O3)OC(=O)C=CC=C[C@@H]2C)C[C@H]1O[C@H]1C[C@H](O)[C@H](O)[C@H](C)O1,526 nM (active),743 nM (active),833 nM (active),332 nM (active),372 nM (active),372 nM (active),1050 nM (active),935 nM (active),,,264 nM (active),,372 nM (active),,,
CC(=O)OCC1=C(C(=O)O)N2C(=O)[C@@H](N)[C@@H]2SC1,inactive,inactive,inactive,23500 nM (active),,10500 nM (active),inactive,inactive,,,,,,,,
CC(=Cc1csc(C)n1)[C@@H]1C[C@H]2O[C@]2(C)CCC[C@H](C)[C@@H](O)[C@@H](C)C(=O)C(C)(C)[C@@H](O)CC(=O)O1,inactive,inactive,inactive,1 nM (active),inactive,,inactive,inactive,,,,1 nM (active),,,,
CC(=Cc1csc(C)n1)[C@@H]1C[C@H]2O[C@@H]2CCC[C@H](C)[C@@H](O)[C@@H](C)C(=O)C(C)(C)[C@@H](O)CC(=O)O1,inactive,inactive,inactive,1 nM (active),1 nM (active),,,inactive,,,1 nM (active),,,,,
C#CC1(O)CCC2C3CCC4=CC(=O)CCC4(C)C3CCC21C (stereo not given),,inactive,inactive,inactive,inactive,inactive,inactive,,inactive,,,inactive,inactive,,,
CC(N[C@H]1C[C@H]1c1ccccc1)c1ccc2c(c1)OCCO2 (stereo not given in full),inactive,inactive,inactive,inactive,,inactive,inactive,inactive,,,inactive,,8330 nM (active),inactive,inactive,inactive
COc1ccc(C(=O)c2c(C)n(CCN3CCOCC3)c3cc(I)ccc23)cc1,,16600 nM (active),,11800 nM (active),18700 nM (active),18700 nM (active),inactive,13200 nM (active),inactive,,11800 nM (active),18700 nM (active),,,,
CCOC(=O)c1c(C(C#N)=CN)c2ccc(Cl)c(Cl)c2n1C,inactive,inactive,inactive,inactive,,inactive,inactive,inactive,inactive,,,,inactive,,,
CC(C)(O)C=CC(=O)[C@](C)(O)[C@H]1[C@H](O)C[C@]2(C)[C@@H]3CC=C4[C@@H](C=C(O)C(=O)C4(C)C)[C@]3(C)C(=O)C[C@@]12C,46.9 nM (active),16.6 nM (active),8.3 nM (active),41.8 nM (active),296 nM (active),418 nM (active),41.8 nM (active),105 nM (active),,8.3 nM (active),14.8 nM (active),59 nM (active),66.2 nM (active),,,
CN1[C@H]2CC(O)C[C@H]1[C@H]1O[C@H]12 (stereo not given in full),26400 nM (active),9350 nM (active),20900 nM (active),inactive,inactive,inactive,14800 nM (active),9350 nM (active),,,,,,,,
CCOC(=O)Nc1ccc(NCc2ccc(F)cc2)cc1N,inactive,7430 nM (active),inactive,inactive,,,,inactive,,inactive,,,inactive,inactive,inactive,1190 nM (active)
CCNC(=O)CC1N=C(c2ccc(Cl)cc2)c2cc(OC)ccc2-n2c(C)nnc21 (stereo not given),,6620 nM (active),,10500 nM (active),13200 nM (active),,,,inactive,4180 nM (active),16600 nM (active),,,inactive,inactive,inactive
O=C(Nc1ccncc1)C(=O)c1cn(Cc2ccc(Cl)cc2)c2ccccc12,16.6 nM (active),16.6 nM (active),3720 nM (active),16.6 nM (active),41.8 nM (active),,,14.8 nM (active),inactive,,16.6 nM (active),,,,,
CC(=O)O[C@@]12CO[C@H]1C[C@H](O)[C@@]1(C)C(=O)[C@H](O)C3=C(C)[C@@H](O)C[C@@](O)([C@@H](OC(=O)c4ccccc4)[C@@H]21)C3(C)C,1050 nM (active),,3320 nM (active),,2090 nM (active),,,1050 nM (active),,,,1180 nM (active),,,,
COC[C@H]1OC(=O)c2coc3c2[C@@]1(C)C1=C(C3=O)[C@@H]2CC[C@H](O)[C@@]2(C)C[C@@H]1OC(C)=O,3720 nM (active),6.6 nM (active),,5260 nM (active),6620 nM (active),3720 nM (active),,,,,1480 nM (active),5900 nM (active),,,,
C=C1C[C@H]2[C@H]3CCC(=O)[C@@]3(C)CC[C@@H]2[C@@]2(C)C=CC(=O)C=C12,,,,18700 nM (active),,23500 nM (active),,,,,,,,,,
C[C@@H]1[C@H](O)[C@@H](C)C=CC=CCCC=CC=CC=CC=C[C@H](O[C@H]2O[C@@H](C)[C@H](O)[C@@H](N)[C@@H]2O)CC2O[C@](O)(C[C@@H](O)[C@H](O)CC[C@@H](O)C[C@@H](O)C[C@@H](O)CC(=O)O[C@H]1C)C[C@H](O)[C@H]2C(=O)O,inactive,,inactive,inactive,,inactive,,inactive,,,inactive,inactive,inactive,,,
